# According to PubChem BioAssay (NCATS):
# Records with an inconclusive call do not appear. A number with no mark means an inactive call. Active and inactive are the calls of the source. The call rests on the fitted dose curve; in most records, active means well fitted cell-killing curve with a large enough effect; inconclusive means small, poorly fitted or top-dose-only effect; inactive means flat fitted curve, though single readings scatter.
# Assay: qHTS of pediatric cancer cell lines to identify multiple opportunities for drug repurposing: Primary screen for RD cells (AID 1347104); further: nearly all actives have a fitted effect of over 55% in size
# Details: RD rhabdomyosarcoma viability, CellTiter-Glo luminescence, 48 h; series mostly up to 46 µM; activity change, negative = cytotoxic: at the top concentration
# Text: Drug repurposing or repositioning has been offered as a strategy for drug development in oncology programs. This approach has special potential for childhood cancers and other rare or orphan diseases, where the expected return on new drug development has been a disincentive to pharmaceuticals. […] In this project we exploit the poly-pharmacology of drugs to discover new indications via phenotypic screening of a panel of 19 well-characterized cell lines derived from solid tumors seen in children and adolescents. The goal is to identify approved drugs with previously unrecognized anticancer properties that has the potential to reveal new mechanisms and biological processes involved in carcinogenesis or drug resistance. We employed a titration-based paradigm (quantitative high-throughput screening or qHTS), where all compounds were tested at multiple concentrations for their effect on cell viability. Concentration-response curves (CRCs) were derived directly from the primary screen, and both potency and efficacy values were used to identify compounds with robust bioactivity profiles. We screened the NIH Chemical Genomics Center (NCGC) Pharmaceutical Collection (NPC) and Mechanism Interrogation Plate (MIPE) small molecule collections of approved and investigational compounds against these cell lines; and measured metabolically active cells after 48 hours of compound treatment as a proxy for cell viability. […] Assay Submitter: Nathalia J. Martinez, National Center for Advancing Translational Sciences, National Institutes of Health, Rockville, MD, USA; email: natalia.martinez@nih.gov Shen, M et al. Quantitative high-throughput phenotypic screening of pediatric cancer cell lines identifies multiple opportunities for drug repurposing. Oncotarget 2017 Dec 19;9(4):4758-4772. PMID 29435139.
# The cells were obtained from University of North Carolina (UNC), Pediatric Preclinical Testing Program (PPT), and Coriell Institute (CI). qHTS cell viability assay: Cells were assayed in growth media at a density of 500-1,000 cells/well. Five microliters of cells were dispensed into 1,536-well, white, solid-bottom, TC-treated plates (Greiner Bio One) using a multidrop dispenser and incubated at 37 degrees C, 5% CO2, under a humidified atmosphere for 5 hours. Twenty-three nanoliters of compounds and controls (neutral control DMSO or positive control bortezomib at final concentration of 2.3 µM) were subsequently transferred by Kalypsys pintool. For primary screens, the MIPE collection was tested at 11-point dilutions (final concentrations range from 0.78 nM to 46 µM) and the NPC collection at 8-point dilutions (final concentrations range from 0.59 nM to 46 µM). Compounds tested in follow-up screens were assayed at 11-point dilutions. Cells were incubated for 48 hours, followed by addition of 3 µL of CellTiter-Glo (Promega). After a 15 min incubation at room temperature, samples were analyzed for luminescence intensity using a ViewLux High-throughput CCD imager equipped with clear filters.
# Potency means the concentration at half of the fitted maximal effect.
Structure (SMILES),Potency,"activity change, negative = cytotoxic"
Cc1c(-c2cccc3c(CCCOc4cccc5ccccc45)c(C(=O)O)n(Cc4cccnc4)c23)c(COc2ccc(N3CCN([S+](=O)([O-])N(C)C)CC3)cc2)nn1C,33.2 µM (active),
CC1=C(C(=O)Nc2cc3cn[nH]c3cc2F)C(c2ccc(C(F)(F)F)cc2)CC(=O)N1 (stereo not given),,2.68%
CCCCOCCOc1nc(-c2ccc(C(=O)O)c(F)c2)sc1C,,0.915%
NCC1CCC(C(=O)O)CC1 (stereo not given),,-0.115%
CS(=O)(=O)c1ccc(C2=C(c3ccccc3)C(=O)OC2)cc1,,11.6%
CCNC(=O)Nc1ccc(Oc2ncnc(N)c2C=NOC)cc1Cl,,9.95%
C[C@@H](O)[C@H]1C(=O)N2C(C(=O)OCOC(=O)C(C)(C)C)=C(SC3CN(C4=NCCS4)C3)[C@H](C)[C@H]12,,-29.5%
C[C@@H]1[C@H](O)[C@@H](C)C=CC=CC=CC=CC=CC=CC=C[C@H](O[C@@H]2O[C@H](C)[C@H](O)[C@H](N)[C@@H]2O)C[C@@H]2O[C@](O)(C[C@@H](O)C[C@@H](O)[C@H](O)CC[C@@H](O)C[C@@H](O)CC(=O)O[C@H]1C)C[C@H](O)[C@@H]2C(=O)O,0.743 µM (active),
CCOC(=O)N1CCN([N+]([O-])=NOc2cc(ON=[N+]([O-])N3CCN(C(=O)OCC)CC3)c([N+](=O)[O-])cc2[N+](=O)[O-])CC1,,7.07%
CCNC(=O)CCCC=CC[C@@H]1[C@H](C=CC(O)CCc2ccccc2)[C@@H](O)C[C@@H]1O (stereo not given in full),,5.03%
Nc1ccc(-c2ccc3ncc4ccc(=O)n(-c5cccc(C(F)(F)F)c5)c4c3c2)cn1,0.235 µM (active),
CN(C)c1nc(Cc2ccc(NC(=O)c3ccc(C(F)(F)F)cc3)cc2)nc(N(C)C)c1CC(=O)O,,7.96%
CNC1CCC(N(Cc2cccc(-c3ccncc3)c2)C(=O)c2sc3ccccc3c2Cl)CC1 (stereo not given),18.7 µM (active),
N[C@@H](CC(=O)N1CCn2c(nnc2C(F)(F)F)C1)Cc1cc(F)c(F)cc1F,,-5.73%
Cc1cccc(Nc2nc(N[C@@H]3CCCC[C@H]3N)ncc2C(N)=O)c1,16.6 µM (active),
CN1CCC[C@H]1CCO[C@](C)(c1ccccc1)c1ccc(Cl)cc1,37.2 µM (active),
CN[C@@H]1[C@@H](O)[C@@H](O[C@@H]2[C@@H](O)[C@H](O[C@H]3O[C@H](CN)[C@@H](O)[C@H](O)[C@@H]3O)[C@@H](N)C[C@@H]2NC(=O)[C@@H](O)CN)OC[C@]1(C)O,,-0.194%
N=C1SC(=Cc2ccc(-c3ccc4c(c3)C(=O)NC4=O)o2)C(=O)N1c1ccc(Br)cc1,,-10.2%
COc1cc2c(cc1OC)[C@@H]1Cc3ccc(OC)c(OC)c3CN1CC2,,-3.02%
CCNC(=O)c1noc(-c2cc(C(C)C)c(O)cc2O)c1-c1ccc(CN2CCOCC2)cc1,0.235 µM (active),

Structure (SMILES),Potency,"activity change, negative = cytotoxic"
CN(C)N=Nc1nc[nH]c1C(N)=O,,10.4%
NCc1c[nH]c(=S)n1[C@H]1CCc2c(F)cc(F)cc2C1,33.2 µM (active),
CC1(C)C(N(O)C(=O)Nc2ccc(Cl)cc2)N(c2ccc(Cl)cc2)C(=O)N1CC(=O)NN=CC=Cc1ccc([N+](=O)[O-])o1 (stereo not given),29.6 µM (active),
COc1ccc(-c2oc3c(CC=C(C)C)c(O)cc(O)c3c(=O)c2O)cc1,37.2 µM (active),
N#CC(c1ccnc(NCCc2cccnc2)n1)c1nc2ccccc2s1 (stereo not given),23.5 µM (active),
C[C@@H]1C[C@H]2[C@@H]3CCC4=CC(=O)C=C[C@]4(C)[C@@]3(F)[C@@H](O)C[C@]2(C)[C@@]1(O)C(=O)CO,,-20.4%
CNc1nc(Nc2ccc(C(=O)N3CCOCC3)cc2OC)ncc1Cl,,3.23%
CO[C@H]1/C=C\O[C@@]2(C)Oc3c(C)c(O)c4c(O)c(c5c(nc6cc(C)ccn65)c4c3C2=O)NC(=O)C(C)=CC=C[C@H](C)[C@H](O)[C@@H](C)[C@@H](O)[C@@H](C)[C@H](OC(C)=O)[C@H]1C,,-18.7%
O=C(CC12CC3CC(CC(C3)C1)C2)Nc1cccc2nc(NCCNCCO)ccc12,33.2 µM (active),
CC[C@H](C)n1cc(C)c2c(C(=O)NCc3c(C)cc(C)[nH]c3=O)cc(-c3ccc(N4CCNCC4)nc3)cc21,4.69 µM (active),
CC(=O)N1CCN(c2ccc(OCc3nn(C)c(C)c3-c3cccc4c(CCCOc5cc(C)c(Cl)c(C)c5)c(C(=O)O)n(Cc5cccnc5)c34)cc2)CC1,18.7 µM (active),
C=C1c2cccc(O)c2C(O)=C2C(=O)[C@@]3(O)C(O)=C(C(N)=O)C(=O)[C@@H](N(C)C)[C@@H]3[C@@H](O)[C@H]12,,-6.11%
CC=C1C2C=C(C)CC1(N)c1ccc(=O)[nH]c1C2 (stereo not given),,-1.42%
C[C@]12CCC3=C4CCC(=O)C=C4CC[C@@H]3[C@H]1CC[C@@]2(O)CC#N,,1.46%
NS(=O)(=O)c1cc(Cl)c(Cl)c(S(N)(=O)=O)c1,,5.05%
O=S(=O)(NCCNCC=Cc1ccc(Br)cc1)c1cccc2cnccc12,18.7 µM (active),
COC(=O)Nc1ccc(-c2nc(N3CCOCC3)c3cnn(C4CCN(C(=O)OC)CC4)c3n2)cc1,1.66 µM (active),
CN[C@@H]1CN(c2ccc3c(=O)c(C(=O)O)cn(-c4nccs4)c3n2)C[C@@H]1OC,14.4 µM (active),
CC(C)CNc1ccnc(NCc2csc(-c3ccccc3)n2)n1,29.6 µM (active),
NC(=O)c1ccc(N(C(N)=O)c2c(F)cccc2F)nc1-c1ccc(F)cc1F,,-20.4%
